Screens (PubChem BioAssay)
A549 tox-1 = Nrf2 qHTS screen for inhibitors: counterscreen for cytotoxicity; Potency, µM (highest dose often 46 µM), for the others: at the top dose activity change, negative = cytotoxicity, hits mostly inhibitors; A549 ARE-Fluc cells, CellTiter-Fluor viability, 18-24 h; actives 0.16% (n = 390,000); further: potency means the concentration at half of the fitted maximal effect; on the % scale 0 is the no-effect control and ±100 the full control effect
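Cytotoxicity counterscreen: CellTiter-Fluor fluorescence was measured in A549 ARE_Fluc cells after 18-24 h of compound exposure in a concentration series. The subsequent BugLite luminescent read reports ARE-luciferase activity.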
Nrf2 inh = Nrf2 qHTS screen for inhibitors. A549 ARE-Fluc reporter, luciferase luminescence, 18-24 h. Potency, µM (series often up to 46 µM), for the others: top-dose activity change, negative = inhibition, most hits filed as inhibitors. actives 2.1% (n = 360,000). AID 504444, 2011; further: potency means the concentration at half of the fitted maximal effect; on the % scale 0 is the no-effect control and ±100 the full control effect; nearly all actives have a fitted effect of over 60% in size
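In this cell-based qHTS, ARE-driven firefly luciferase in A549 cells reports Nrf2 activity; the luminescent signal after BugLite lysis is the measured value, with a prior CellTiter-Fluor read for cell health.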
B2AR arrestin = qHTS assay of beta-arrestin-biased ligands of beta2-adrenergic receptor; Beta-2 adrenergic receptor (Homo sapiens), P07550; beta-arrestin recruitment to beta2AR, cell-based reporter; Potency, µM (titrated, usually from 46.1 µM), for inactives: at the top dose activation, hits mostly activators; actives 0.02% (n = 330,000); AID 492947, 2010;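 further: potency means the concentration at half of the fitted maximal effect; 0% = DMSO controls and full agonism = EC100 isoproterenol or metaproterenol; nearly all actives have a fitted effect of over 65% in size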
miR-21 reporter = qHTS Assay for Modulators of miRNAs and/orActivators of miR-21 | HeLa miR-21 FLuc reporter, luciferase, 48 h | Potency, µM (titrated, usually from 38.3 µM), without a hit: at the highest dose activity change, positive = activation, actives largely listed as activators | 340,000 tested, under 10 active | AID 2288, 2010;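 further: % of control where 0% means no effect; miR-21 action dims this reporter so a rising signal means less miR-21 action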
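Compounds were titrated across several concentrations (up to approximately 40 uM) and incubated 48 hours with HeLa miR-21-FLuc reporter cells (miR-21 target sequence downstream of FLuc, endogenous miR-21). Readout was firefly luciferase luminescence after lytic detection reagent.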
Nrf2 activator = qHTS of Nrf2 Activators; AREc32 ARE-luciferase reporter (MCF7-derived line), luminescence, 24 h; Potency, µM (top dose mostly 46.1 µM), inactives show at the highest dose activation, actives largely listed as activators; actives 0.31% (n = 410,000); AID 624171, 2012; further: potency means the concentration at half of the fitted maximal effect; % of control where 0% means no effect; nearly all actives have a fitted effect of over 65% in size
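Quantitative high-throughput format: AREc32 reporter cells, 1000 per well, received compound by pin transfer and were incubated 24 hr at 37 deg C, 5% CO2, before Steady-Glo luminescence detection.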
FLuc counter 3 = Nrf2 qHTS screen for inhibitors: Purified Fluc Biochemical Counterscreen for Hit Validation. shares compounds with Nrf2 inh. purified firefly luciferase, luminescence inhibition. Potency, µM (titrated, usually from 57.5 µM), inactives show at the top dose activity change, negative = inhibition, most hits filed as inhibitors. actives 4% (n = 1,400). AID 720522, 2013; further: potency means the concentration at half of the fitted maximal effect; on the % scale 0 is the no-effect control and ±100 the full control effect; nearly all actives have a fitted effect of over 65% in size
Target sequence (P08659 whole entry, looked up): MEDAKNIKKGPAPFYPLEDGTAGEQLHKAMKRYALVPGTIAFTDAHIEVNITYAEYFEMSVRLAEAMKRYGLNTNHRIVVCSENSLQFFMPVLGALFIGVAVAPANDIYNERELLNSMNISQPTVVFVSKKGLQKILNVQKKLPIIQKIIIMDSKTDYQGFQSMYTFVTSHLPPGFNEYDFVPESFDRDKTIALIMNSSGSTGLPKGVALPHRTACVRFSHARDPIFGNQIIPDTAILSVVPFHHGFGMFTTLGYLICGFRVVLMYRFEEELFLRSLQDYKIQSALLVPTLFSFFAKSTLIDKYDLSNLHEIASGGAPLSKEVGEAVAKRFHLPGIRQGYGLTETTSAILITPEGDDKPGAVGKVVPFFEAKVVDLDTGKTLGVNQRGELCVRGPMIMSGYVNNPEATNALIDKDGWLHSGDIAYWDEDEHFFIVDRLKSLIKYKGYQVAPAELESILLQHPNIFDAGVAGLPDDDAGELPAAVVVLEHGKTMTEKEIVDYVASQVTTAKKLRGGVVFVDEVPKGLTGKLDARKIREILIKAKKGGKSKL
A549 tox-2 = Nrf2 qHTS screen for inhibitors: A549 ARE-Fluc Cytotoxicity Counterscreen for Hit Validation | A549 ARE-Fluc cells, cytotoxicity counterscreen | actives 2% (n = 1,400) | Potency, µM (titrated, usually from 46.1 µM), without a hit: at the top dose activity change, negative = cytotoxicity, usual class: inhibitors | shares compounds with Nrf2 inh;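 further: potency means the concentration at half of the fitted maximal effect; cells exposed to compounds for 18 to 24 hours; on the % scale 0 is the no-effect control and ±100 the full control effect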
Nrf2 ARE inh = Nrf2 qHTS screen for inhibitors: Nrf2 A549 ARE-Fluc Confirmation Assay for Hit Validation | shares compounds with Nrf2 inh | A549 ARE-firefly luciferase reporter, luminescence | Potency, µM (doses to about 46.1 µM), without a hit: at the top dose activity change, negative = inhibition, hits mostly inhibitors | actives 74% (n = 1,400) | AID 720524, 2013; further: potency means the concentration at half of the fitted maximal effect; on the % scale 0 is the no-effect control and ±100 the full control effect; nearly all actives have a fitted effect of over 65% in size
* = called active by the depositor; ? = inconclusive; . = not tested or not shown. This is a sample that favours compounds with a hit; in the whole collection about 2.2% have one here. The call rests on the fitted dose curve; in most records, active means well fitted curve in the direction sought with a large enough effect; inconclusive means small, poorly fitted or top-dose-only effect, or another doubt; inactive means no such curve, though single readings can be large; an effect the other way counts as inactive or inconclusive.

SMILES	A549 tox-1	Nrf2 inh	B2AR arrestin	miR-21 reporter	Nrf2 activator	FLuc counter 3	A549 tox-2	Nrf2 ARE inh
COC(=O)C(NC(C)=O)(Nc1nc2c(C)cc(C)cc2s1)C(F)(F)F (centres undefined)	?	?	-0.2%	19.6%	-0.5%	.	.	.
C=C1C(=O)O[C@@H]2C[C@@H](C)[C@@H]3C=CC(=O)[C@@]3(C)[C@@H](OC(=O)CC(=O)O[C@H]3[C@@H]4C(=C)C(=O)O[C@@H]4C[C@@H](C)[C@@H]4C=CC(=O)[C@]43C)[C@H]12	14.6µM*	2.59µM*	-0.9%	?	-2.8%	?	2.91µM*	2.06µM*
O=C(O)c1cccc2nc3ccccc3nc12	-20.9%	2.31µM*	1.0%	0.5%	-0.6%	0.9%	-29.0%	3.26µM*
Cc1ccc(-c2nc(CN3C(=O)CN=C(c4ccccc4Cl)c4cc(Cl)ccc43)c(C)o2)cc1	-7.2%	?	.	12.8%	0.3%	.	.	.
CCCCCCn1c(=O)c(C(=O)Nc2ncccc2C)c(O)c2ccccc21	-22.6%	8.2µM*	-1.3%	13.5%	2.9%	-0.1%	-13.7%	?
O=C(Nc1ccc(OC(F)(F)F)cc1)C1CCN(S(=O)(=O)c2cccs2)CC1	-11.0%	?	.	?	5.3%	.	.	.
CC1CCOC(=O)C=CC=CC(=O)OC2CC3OC4C5OC5(C)C(O)CC4(COC(=O)C1O)C2(C)C31CO1 (centres undefined)	.	0.517µM*	.	.	-1.7%	4.0%	.	0.366µM*
CCCCCCCn1c(=O)c(C(=O)Nc2cnccn2)c(O)c2ccccc21	?	4.11µM*	-1.1%	-3.9%	7.5%	1.4%	?	.
C=C1C(=O)O[C@@H]2C[C@@H](C)[C@@H]3C4OC4C(=O)[C@@]3(C)[C@@H](O)[C@H]12 (some centres undefined)	?	?	-1.0%	?	-3.3%	.	.	.
O=C(CN1CCN(S(=O)(=O)c2cc(Br)ccc2Br)CC1)NCc1ccccc1Cl	-14.6%	?	.	.	2.8%	.	.	.
CCC(=O)N1N=C(c2c(O)n(C)c(=O)n(C)c2=O)CC1c1ccccc1 (centres undefined)	-11.2%	?	-0.7%	4.5%	0.0%	.	.	.
CN(CCc1ccccn1)Cc1ccc(Cl)cc1	?	?	.	-3.1%	0.3%	.	.	.
CC(C)CCOP(=O)(c1ccc(N(C)C)cc1)C(O)c1ccc(Cl)cc1Cl (centres undefined)	?	?	0.2%	27.7%	0.3%	.	.	.
CC1=CC2OC3CC4OC(=O)C=CC=CC(C(C)O)OCC(O)C5(C)OC5C(=O)OCC2(CC1O)C4(C)C31CO1 (centres undefined)	.	0.411µM*	.	.	-2.0%	-1.6%	.	0.259µM*
Cc1cccc(Cc2cnc(NC(=O)c3ccc4c(c3)CC(c3ccccc3)OC4=O)s2)c1 (centres undefined)	-0.8%	?	.	-1.9%	-0.4%	.	.	.
CCCCCn1c(=O)c(C(=O)Nc2cnccn2)c(O)c2ccccc21	?	4.61µM*	0.2%	-3.0%	3.4%	1.1%	?	5.8µM*
CCCCCn1c(=O)c(C(=O)Nc2cc(C)ccn2)c(O)c2ccccc21	-0.7%	2.7%	-4.0%	-19.0%	0.0%	.	.	.
